Compound activity: PubChem BioAssay, National Center for Advancing Translational Sciences (NCATS)
Sampled rows, rich in hits. Any-hit rate of the full collection: about 2.7%.
HepG2 tox-1: kills HepG2 cells in TGF-b inhibitor counter-screen. HepG2 CAGA-GFP viability, ATP luminescence, 18 h. 0.76% of 410,000 active. Potency, µM (top dose mostly 46.1 µM), without a hit: at the top dose activity change, negative = cytotoxicity, usual class: cytotoxic
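HepG2 CAGA-GFP cells (1000/well, DMEM with 1% FBS) received compound, then TGF-beta at 500 pg/mL final, and were incubated 18 hours at 37 degrees C. Viability was read by CellTiter-Glo luminescence. Media-only wells were set as complete cell-killing and DMSO as no toxicity.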
12-LOX inh: blocks human arachidonate 12S-lipoxygenase | P18054 | purified 12hLO, xylenol orange hydroperoxide absorbance | Potency, µM (titrated, usually from 108 µM), inactives show at the top dose activity change, negative = inhibition, hits mostly inhibitors | 1.1% of 580,000 active | AID 1671190; also: % is scaled to controls: 0 for no effect and ±100 for the full control effect
Target sequence (P18054 whole entry, looked up): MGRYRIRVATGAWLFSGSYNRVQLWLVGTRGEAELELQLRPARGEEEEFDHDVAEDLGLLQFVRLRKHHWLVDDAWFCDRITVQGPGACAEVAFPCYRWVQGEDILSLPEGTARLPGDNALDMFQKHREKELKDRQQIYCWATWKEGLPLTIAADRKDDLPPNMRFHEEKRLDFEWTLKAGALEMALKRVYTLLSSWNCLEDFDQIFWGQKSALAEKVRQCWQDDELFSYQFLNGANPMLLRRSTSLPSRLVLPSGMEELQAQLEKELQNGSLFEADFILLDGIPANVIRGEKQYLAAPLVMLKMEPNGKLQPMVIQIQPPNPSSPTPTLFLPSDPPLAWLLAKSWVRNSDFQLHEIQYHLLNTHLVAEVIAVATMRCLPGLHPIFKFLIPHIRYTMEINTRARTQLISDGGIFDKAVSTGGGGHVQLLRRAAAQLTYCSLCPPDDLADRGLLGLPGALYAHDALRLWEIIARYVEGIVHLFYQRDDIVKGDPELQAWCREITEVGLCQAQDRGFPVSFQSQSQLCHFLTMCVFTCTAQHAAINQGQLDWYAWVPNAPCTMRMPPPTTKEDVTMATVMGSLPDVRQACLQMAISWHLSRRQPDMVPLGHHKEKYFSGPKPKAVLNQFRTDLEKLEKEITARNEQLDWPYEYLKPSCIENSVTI
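Purified human 12hLO (150 nM final) in 25 mM Hepes, 0.01% Triton X-100, pH 7.0 was preincubated 15 min at room temperature with compound. Then 40 uM arachidonic acid was added, 30 min. Hydroperoxide was read by Fe-XO absorbance ratio 573/405 nm.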
ATXN2 expr inh: inhibitors of ATXN2 expression; HEK-293 ATXN2-luciferase reporter, luminescence, 24 h; Potency, µM (doses to about 57 µM), inactives show top-dose activity change, negative = inhibition, hits mostly inhibitors; 0.72% of 360,000 active; AID 1745845; also: % is scaled to controls: 0 for no effect and ±100 for the full control effect; nearly all actives have a fitted effect of over 55% in size
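qHTS (up to 57 uM final) was run with 24 h compound exposure of reporter cells at 37 °C. Each well was multiplexed: SteadyGlo luminescence measured ATXN2-luciferase expression after a fluorogenic Gly-Phe-AFC viability readout (25 uM final).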
TGFb inhibitor: TGF-b pathway inhibition. HepG2 CAGA-GFP TGF-b/SMAD3 reporter, GFP fluorescence, 18 h; TGF-beta stimulated, 500 pg/mL final. 1.2% of 410,000 active. Potency, µM (titrated, usually from 46.1 µM), inactives show at the top dose activity, negative = inhibition, most hits filed as inhibitors; also: % is scaled to controls: 0 for no effect and ±100 for the full control effect; nearly all actives have a fitted effect of over 65% in size
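First, reporter cells (HEPG2 CAGA-GFP) rested 2 h at 37 degrees C. Next, compounds were pinned in and TGF-beta added to 500 pg/mL final. After 18 h, GFP was imaged per cell and summed per well.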
S2 tox: reduces viability in counter-screen for ATXN expression inhibitors; S2 cells (HEK-293 line with an ATXN2-luciferase reporter) viability, CellTiter-Fluor protease fluorescence, 24 h; Potency, µM (top dose mostly 56.7 µM), most hits filed as cytotoxic; 0.49% of 400,000 active; also: nearly all actives have a fitted effect of over 40% in size
TGFb CAGA inh: confirmation of TGF-b signaling inhibitors in HepG2 reporter cells | Potency, µM (doses to about 46.1 µM), inactives show at the top dose activity, negative = inhibition, usual class: inhibitors | HepG2 CAGA-GFP TGF-b reporter, GFP fluorescence, 18 h; cells stimulated with TGF-beta, 500 pg/mL | shares compounds with TGFb inhibitor | 63% of 1,600 active; also: % is scaled to controls: 0 for no effect and ±100 for the full control effect; nearly all actives have a fitted effect of over 65% in size
HepG2 tox-2: toxic to HepG2 cells in TGF-b counterscreen | shares compounds with TGFb inhibitor | HepG2 CAGA-GFP viability, ATP luminescence, 18 h; cells stimulated with TGF-beta, 500 pg/mL | Potency, µM (top dose mostly 46.1 µM), for the others: at the highest dose activity, negative = cytotoxicity, most hits filed as inhibitors | 27% of 1,600 active; also: % is scaled to controls: 0 for no effect and ±100 for the full control effect; nearly all actives have a fitted effect of over 70% in size
CCL64 TGFb inh: blocks TGF-b signaling in CCL64 reporter cells; AID 720536; Potency, µM (doses to about 46.1 µM), without a hit: top-dose activity, negative = inhibition, most hits filed as inhibitors; 41% of 1,600 active; CCL64 CAGA-GFP reporter, TGF-b stimulated, GFP fluorescence, 18 h; shares compounds with TGFb inhibitor; also: nearly all actives have a fitted effect of over 65% in size
COP TGFb inh: TGF-b inhibition validated with COP promoter; shares compounds with TGFb inhibitor; HepG2 COP-GFP TGF-b reporter, GFP fluorescence, 18 h; cells stimulated by added recombinant TGF-beta; Potency, µM (highest dose often 46.1 µM), for the others: top-dose activity, negative = inhibition, hits mostly inhibitors; 3% of 1,600 active; also: nearly all actives have a fitted effect of over 70% in size
* = called active by the depositor. Calls follow the shape of the dose curve; as a rule, active = well fitted curve in the direction sought with a large enough effect; inconclusive = small, poorly fitted or top-dose-only effect, or another doubt; inactive = no such curve, though single readings can be large; an effect the other way counts as inactive or inconclusive. Potency is read from the fitted curve at half-maximal effect.

What do the screens show for `CC1Sc2ccc(S(=O)(=O)N3CCC(C(=O)Nc4ccc(Cl)cc4)CC3)cc2NC1=O` (centres undefined)?
HepG2 tox-1: -10%; 12-LOX inh: 0%; TGFb inhibitor: 20µM*; S2 tox: inconclusive; TGFb CAGA inh: 5.2µM*; HepG2 tox-2: inconclusive; CCL64 TGFb inh: inconclusive; COP TGFb inh: 30%

How did CC(C)(C)CC(=O)N[C@@H](Cc1ccccc1)c1nc2ccccc2[nH]1 do in these assays?
HepG2 tox-1: -9%; ATXN2 expr inh: -4%; TGFb inhibitor: 3%; S2 tox: inactive

Results for Cc1ccc2c(C)c(C(=O)N(Cc3ccccc3)C3CCS(=O)(=O)C3)oc2c1 (centres undefined) ?
HepG2 tox-1: -4%; 12-LOX inh: -17%; ATXN2 expr inh: -9%; TGFb inhibitor: 9%; S2 tox: inactive

Results for CC(NC(=O)CSc1nnc(COc2ccc(Cl)cc2)n1C)c1ccc2ccccc2c1 (centres undefined) ?
12-LOX inh: -28%

Results for Cc1sc2ncnc(N3CCC(C(=O)Nc4nc(-c5cccs5)cs4)CC3)c2c1C ?
HepG2 tox-1: -1%; 12-LOX inh: -5%; ATXN2 expr inh: 41%; TGFb inhibitor: inconclusive; S2 tox: inconclusive; TGFb CAGA inh: 7.3µM*; HepG2 tox-2: inconclusive; CCL64 TGFb inh: inconclusive; COP TGFb inh: 27%

What do the screens show for `Cc1cc(NC(=O)COc2cccc(Cl)c2)n(C)n1`?
12-LOX inh: 33%

Results for Cc1ccc(Nc2nc(N)nc(CCl)n2)c(C)c1 ?
HepG2 tox-1: -43%; 12-LOX inh: 22%; ATXN2 expr inh: inconclusive; TGFb inhibitor: -8%

What do the screens show for `Cc1cc(C(=O)C2CC(=O)Nc3c2c(C)nn3-c2ccc(F)cc2F)c(C)s1` (centres undefined)?
12-LOX inh: -5%

What do the screens show for `O=C(CN1CCC(C(=O)c2ccc(F)cc2)CC1)Nc1ccccc1`?
HepG2 tox-1: -25%; 12-LOX inh: 17%; ATXN2 expr inh: -11%; TGFb inhibitor: inconclusive; S2 tox: inactive

Results for O=c1[nH]c2ccccc2cc1-c1nnn(-c2ccc(Cl)c(Cl)c2)n1 ?
HepG2 tox-1: -17%; 12-LOX inh: inconclusive; ATXN2 expr inh: -1%; TGFb inhibitor: inconclusive; S2 tox: inactive; TGFb CAGA inh: -3%; HepG2 tox-2: 7%; CCL64 TGFb inh: 7%; COP TGFb inh: 2%

How did CN1CCN(Cc2c(O)ccc3occ(C(=O)c4ccccc4)c23)CC1 do in these assays?
HepG2 tox-1: -29%; 12-LOX inh: 0%; ATXN2 expr inh: -9%; TGFb inhibitor: -1%; S2 tox: inconclusive

What do the screens show for `Cc1ccccc1OCC(O)CNC1CCC(NCC(O)COc2ccccc2C)CC1` (centres undefined)?
HepG2 tox-1: 1.8µM*; 12-LOX inh: inconclusive; ATXN2 expr inh: inconclusive; TGFb inhibitor: 5.6µM*; S2 tox: inconclusive; TGFb CAGA inh: 4.6µM*; HepG2 tox-2: 5.2µM*; CCL64 TGFb inh: inconclusive; COP TGFb inh: inconclusive

Results for CC(C)[C@H]1COCCS(=O)(=O)N1Cc1ccccc1-c1cccc2c1oc1ccccc12 ?
HepG2 tox-1: -15%; 12-LOX inh: -1%; ATXN2 expr inh: -11%; TGFb inhibitor: inconclusive; S2 tox: inactive; TGFb CAGA inh: 9.2µM*; HepG2 tox-2: -8%; CCL64 TGFb inh: -28%; COP TGFb inh: -7%

How did CCOc1ccccc1NC(=O)CN(C)S(=O)(=O)c1ccc2ccccc2c1 do in these assays?
12-LOX inh: 19%

How did COc1ccc(-c2cn[nH]c2-c2ccc(OCc3ccc([N+](=O)[O-])cc3)cc2O)cc1OC do in these assays?
HepG2 tox-1: -45%; 12-LOX inh: 10%; TGFb inhibitor: 8.9µM*; S2 tox: inactive; TGFb CAGA inh: 21µM*; HepG2 tox-2: inconclusive; CCL64 TGFb inh: inconclusive; COP TGFb inh: 23%

What do the screens show for `NC(=O)CC(NC(=O)Cc1ccc(Br)cc1)c1ccc(N2CCN(c3ccccn3)CC2)c([N+](=O)[O-])c1` (centres undefined)?
HepG2 tox-1: -58%; 12-LOX inh: inconclusive; ATXN2 expr inh: inconclusive; TGFb inhibitor: 7.9µM*; S2 tox: inconclusive; TGFb CAGA inh: inconclusive; HepG2 tox-2: inconclusive; CCL64 TGFb inh: 0%; COP TGFb inh: 0%

Results for CC(=O)O[C@@H](C[C@@H](C)C1=C2C[C@H](O)C3[C@@]4(C)CCC(=O)C(C)(C)C4CC[C@]3(C)[C@@]2(C)CC1)[C@H]1OC1(C)C (some centres undefined) ?
HepG2 tox-1: -24%; 12-LOX inh: 2%; ATXN2 expr inh: inconclusive; TGFb inhibitor: 11µM*; S2 tox: 35µM*; TGFb CAGA inh: 13µM*; HepG2 tox-2: inconclusive; CCL64 TGFb inh: inconclusive; COP TGFb inh: 52%

What do the screens show for `O=C(Nc1ccc(N2CCCCC2)c(S(=O)(=O)Nc2ccccc2Cl)c1)c1cccnc1`?
HepG2 tox-1: -8%; 12-LOX inh: inconclusive; ATXN2 expr inh: 0%; TGFb inhibitor: 13µM*; S2 tox: inactive; TGFb CAGA inh: inconclusive; HepG2 tox-2: inconclusive; CCL64 TGFb inh: inconclusive; COP TGFb inh: 62%

What do the screens show for `CC[C@]12c3[nH]c4ccc(Cl)cc4c3CCN1C(=O)[C@@H](CC(=O)NCC13CC4CC(CC(C4)C1)C3)C[C@@H]2C(=O)N1CCN(C(=O)c2ccco2)CC1`?
HepG2 tox-1: -2%; 12-LOX inh: inconclusive; ATXN2 expr inh: 25µM*; TGFb inhibitor: 13µM*; S2 tox: inconclusive; TGFb CAGA inh: 12µM*; HepG2 tox-2: inconclusive; CCL64 TGFb inh: inconclusive; COP TGFb inh: 67%

How did COc1cc(C(=O)NC(=S)Nc2ccc3c(c2)OCO3)cc(OC)c1OC do in these assays?
HepG2 tox-1: -23%; 12-LOX inh: -29%; ATXN2 expr inh: -28%; TGFb inhibitor: -1%; S2 tox: inactive
